TDP1 cell CPT – growth inhibition of DT40 Tdp1-/-;hTDP1 cells with camptothecin (screen for TDP1 inhibitors); chicken DT40 Tdp1-/-;hTDP1 cells + 20 nM CPT, ATP luminescence, 48 h; AID 686979; hit rate 12% among 420,000; Potency, µM (doses to about 46.2 µM), inactives show top-dose activity change, negative = growth inhibition, hits mostly inhibitors; note: potency is the fitted concentration of half-maximal effect; % is set by controls: 0 for no effect and ±100 for the full control effect; nearly all actives have a fitted effect of over 55% in size
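Chicken DT40 Tdp1-/- cells complemented with human TDP1, 400 cells/well, exposed to compounds plus 20 nM camptothecin for at least 48 h at 37 C; viability read as ATP content by CellTiter-Glo luminescence.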
SW480 rerep – inducers of DNA re-replication in SW480 colon cancer cells; AID 624297; SW480 DNA re-replication, Hoechst DNA content imaging, 48 h; Potency, µM (titrated, usually from 46.1 µM), inactives show at the highest dose re-replication activation, most hits filed as activators; hit rate 1.8% among 340,000; note: potency is the fitted concentration of half-maximal effect; % of control where 0% means no effect; nearly all actives have a fitted effect of over 55% in size
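Readout is total intensity of Hoechst-stained nuclei, excited at 405 nm and collected at 500-530 nm. Compound treatment lasted 48 hr at 37 C in 5% CO2 before staining.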
DT40 TDP1 no CPT – qHTS for Inhibitors of human tyrosyl-DNA phosphodiesterase 1 (TDP1): qHTS in cells in absence of CPT | DT40 Tdp1-/- hTDP1 cells, no CPT, ATP luminescence, 48 h | hit rate 15% among 420,000 | Potency, µM (top dose mostly 46.2 µM), for the others: at the highest dose activity change, negative = growth inhibition, actives largely listed as inhibitors | AID 686978, 2013; note: potency is the fitted concentration of half-maximal effect; % is set by controls: 0 for no effect and ±100 for the full control effect; nearly all actives have a fitted effect of over 55% in size
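Readout: luminescence from CellTiter-Glo after 30 min in the dark at RT. Cells: DT40 Tdp1-/- with stable hTDP1, 400/well. Exposure: compounds alone, ≥48 hr, 37 °C.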
BCR signal inh – inhibitors of chronic active B-cell receptor signaling | ABC-DLBCL IkBa-CBG/CBR reporter, luminescence ratio, 4 h | Potency, µM (titrated, usually from 46.1 µM), without a hit: at the highest dose activity change, negative = inhibition, hits mostly inhibitors | hit rate 0.05% among 340,000; active = well fitted inhibition curve with a large enough effect in the signal ratio, with a control signal flat, not every such curve was filed as active; inconclusive = small, poorly fitted or top-dose-only effect, or effect the other way, or a change in a side signal; the % refers to the signal ratio;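 note: potency is the fitted concentration of half-maximal effect; plate controls were basal doxycycline-induced cells for no effect and cells given 10 µM MG132 for full effect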
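Compounds up to 46 uM were incubated four hours with TMD8 cells whose green CBG68 luciferase is fused to IkappaBalpha; red CBR luminescence normalised the signal, and concentration-effect curves were fitted to fusion, red and ratio data.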
IL-1B inflam inh – inflammasome signaling inhibition, IL-1 beta readout. THP-1 LPS/ATP IL-1B secretion, AlphaLISA, 16 h; hits give low values. hit rate 4.7% among 360,000. activity change, % at 57.5 µM; in the data active = activity change below about -50%; inconclusive = mostly about -30% to -49%; note: % is set by controls: 0 for no effect and ±100 for the full control effect
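THP-1 cells pretreated 1 hr with compounds (up to 57.5 uM final), then stimulated with LPS (250 ng/mL final) plus ATP (1.25 mM final); secreted IL-1B measured by AlphaLISA after 16 hr, decreased signal indicating inhibition.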
MCF10A rereplic – DNA re-replication induction in MCF 10a cells; MCF 10A DNA re-replication, Hoechst nuclear intensity, 48 h; Potency, µM (doses to about 46.1 µM), for inactives: at the highest dose activity, positive = re-replication, most hits filed as activators; hit rate 2.9% among 350,000; note: potency is the fitted concentration of half-maximal effect; % of control where 0% means no effect; nearly all actives have a fitted effect of over 50% in size
Starred values were filed as active, the others as inactive; u = inconclusive; x = not tested or not shown; [ ] = remark or other dose. An excerpt weighted towards active compounds, which were near 19% of everything screened. Unless noted, calls come from the whole dose curve; as a rule, active = well fitted curve in the direction sought with a large enough effect; inconclusive = small, poorly fitted or top-dose-only effect, or another doubt; inactive = no such curve, though single readings can be large; an effect the other way counts as inactive or inconclusive.

SMILES	TDP1 cell CPT	SW480 rerep	DT40 TDP1 no CPT	BCR signal inh	IL-1B inflam inh	MCF10A rereplic
CC12CCC(C(=O)NNC(=O)c3ccccc3)(OC1=O)C2(C)C (configuration not stated)	-12%	-15%	4%	1%	4	u
COc1cc(OC)c(CN2CCOc3ccc(CN4CCC(O)CC4)cc3C2)c(OC)c1	u	x	23µM*	x	x	x
O=C1c2ccc([N+](=O)[O-])cc2C(=O)N1Cc1cccnc1	6%	-3%	14%	0%	19	2%
CCCC(C)Sc1nc2c([nH]1)c(=S)n(C)c(=O)n2C (configuration not stated)	4.6µM*	u	4.6µM*	x	-102*	16%
CN1CCN(C(=O)c2cc(C(C)(C)C)cc(C(C)(C)C)c2)CC1	-2%	1%	-13%	u	-23	-1%
N#Cc1ccc(Oc2ccc(S(=O)(=O)N3CCOCC3)cn2)cc1	-20%	-3%	-13%	1%	1	1%
CCN1C(=O)[C@H]2[C@@H](c3ccc(-c4cccc(Cl)c4)cc3)N[C@@](CC(C)C)(C(=O)OC)[C@H]2C1=O	18µM*	3%	12µM*	-3%	-27	-9%
Cc1ccc(C)c(S(=O)(=O)c2c[nH]c(=S)[nH]c2=O)c1	2%	-7%	-2%	u	1	5%
CC(C)Cc1nnc(NC(=O)CCC(=O)NC2CC2)s1	7%	6%	10%	-1%	1	-10%
CCOC(=O)c1c(Nc2ccc(F)cc2)nnc(-c2ccccc2)c1-c1ccccc1	23µM*	x	18µM*	x	x	x
Cc1ccc(-c2nc(CNC(=O)c3ccco3)cs2)cc1	u	-1%	u	1%	-21	-53%
Cc1ccc(S(=O)(=O)NCC(=O)NCC(=O)N(C)Cc2ccc3ccccc3c2)cc1C	u	9%	-70%	-13%	-52*	u
O=C(Cc1ccc(S(=O)(=O)N2CCCCC2)s1)Nc1ccc(F)c(F)c1	16µM*	12%	23µM*	0%	-6	u
Cc1ncc2c(c1CNS(=O)(=O)c1cccs1)CCN(C(=O)/C=C/c1ccc(F)cc1F)C2	2%[9.04 µM]	x	u	x	x	x
COc1ccc(C2=NN(C(=O)c3ccco3)C(c3ccco3)C2)cc1OC (configuration not stated)	29µM*	-1%	18µM*	u	-20	10%
O=C(CCl)c1ccc2c(c1)CCN2C(=O)C1CCCCC1	1.3µM*	u	1.6µM*	u	-103*	u
CCOC(=O)Cc1csc(NC(=O)c2ccc(S(=O)(=O)N3CCCC3)cc2)n1	u	-3%	u	-4%	-54*	-9%
CC(NC(=O)COC(=O)CCN1C(=O)C2CC=CCC2C1=O)c1ccc(Br)cc1 (configuration not stated)	-13%	6%	10%	0%	2	-3%
Cc1ccc(-n2nnnc2SCC(=O)NNC(=O)c2ccco2)c(C)c1	-24%	-15%	-7%	2%	13	21µM*
COc1ccc(Cl)c2c1[nH]c1nc(SCc3ccccn3)nnc12	u	-5%	26µM*	u	-82*	-2%
CCC1Cc2c(nc(N)c3c(N)nc(N4CCOCC4)c(C#N)c23)O1 (configuration not stated)	u	-10%	u	u	-17	3%
COc1ccc(CCN(C)CC(O)COC(c2ccc(F)cc2)c2ccc(F)cc2)cc1OC (configuration not stated)	16µM*	u	u	u	-92*	u
O=C(NCc1ccccc1Cl)c1csc([C@@H]2C[C@H](O)[C@@H](CO)O2)n1	-3%	x	-12%	x	42	x
CCN(CC)C1=C(Cl)C(=O)C(Cl)C12OCCO2 (configuration not stated)	3%	-6%	-7%	1%	x	-17%
CCOC(=O)C1=CCN(S(=O)(=O)c2cccc(Cl)c2)C1c1ccccc1 (configuration not stated)	u	x	u	x	55	x
